FMDV antiviral: blocks foot and mouth disease virus; FMDV antiviral cell-based qHTS; Potency, µM (top dose mostly 57.9 µM), inactives show at the highest dose activity change, negative = inhibition, actives largely listed as inhibitors; 1.2% of 410,000 active; calls by dose curve; tested in HEK293T cells; further: read-out not given here; potency means the concentration at half of the fitted maximal effect; nearly all actives have a fitted effect of over 45% in size
HCMV antiviral: blocks human cytomegalovirus replication. activity change, negative = inhibition, % at 57.5 µM. 4.5% of 410,000 active. HFF cells, HCMV-luciferase reporter, 72 h; stronger effect = lower value; in the data active means activity change below about -60%; inconclusive means no clear call, values can overlap the other calls; inactive means above about -39%
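After 16 h attachment at 37C, HFF cells received test compound and HCMV-luciferase (1 PFU/cell); reporter luminescence read 72 h later, data normalized against buffer-only and known inhibitor Salinomycin.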
VACV mCherry inh: vaccinia inhibition (mCherry reporter); Vaccinia virus mCherry reporter infection, fluorescence; Potency, µM (doses to about 36.5 µM), inactives show at the highest dose activity change, negative = inhibition, most hits filed as inhibitors; 0.63% of 310,000 active; calls by dose curve; tested in A549 cells; further: potency means the concentration at half of the fitted maximal effect; nearly all actives have a fitted effect of over 35% in size
LASV entry inh: blocks Lassa virus binding to or entry into cells; Lassa virus pseudotype entry inhibition, cell reporter; AID 540256; Potency, µM (highest dose often 37.9 µM), without a hit: top-dose activity change, negative = inhibition, most hits filed as inhibitors; 1.2% of 300,000 active; calls by dose curve; tested in HEK293 cells; further: potency means the concentration at half of the fitted maximal effect; nearly all actives have a fitted effect of over 50% in size
VACV Venus inh: inhibitors of vaccinia virus (Venus reporter) | Vaccinia virus Venus reporter expression, fluorescence | Potency, µM (highest dose often 36.5 µM), inactives show at the highest dose activity change, negative = inhibition, actives largely listed as inhibitors | 0.46% of 330,000 active; calls by dose curve; tested in A549 cells; further: potency means the concentration at half of the fitted maximal effect; nearly all actives have a fitted effect of over 30% in size
Marburg entry inh: blocks Marburg virus binding to or entry into cells; Marburg virus pseudotyped entry inhibition, cell reporter; Potency, µM (titrated, usually from 37.8 µM), without a hit: top-dose activity change, negative = inhibition, hits mostly inhibitors; 1.8% of 300,000 active; calls by dose curve; tested in HEK293 cells; further: potency means the concentration at half of the fitted maximal effect
Active calls of the source: *; i = inactive; ? = inconclusive; nt = no result shown; [ ] = dose if it differs, or a comment. The list is not random: actives were taken first. Their share in the collection is about 6.5%. On the % scale 0 is the no-effect control and ±100 the full control effect.

SMILES	FMDV antiviral	HCMV antiviral	VACV mCherry inh	LASV entry inh	VACV Venus inh	Marburg entry inh
Cc1nn(-c2ccccc2)c(N)c1Sc1ccccc1[N+](=O)[O-]	?	0	-17%	6.3µM*	-20%	?
CCC1CN(S(=O)(=O)c2cc(-c3onc(C)c3C)ccc2C)c2cc(Cl)ccc2O1 (stereo unspecified)	-16%	-67*	-18%	-25%[46.1 µM]	-11%	nt
Cc1cc(N2CCN(c3cccc(C)c3C)CC2)n2cnnc2n1	?	-18	-21%	-29%[46.1 µM]	-25%	?
CC(Sc1nnc(-c2ccccc2)c(-c2ccccc2)n1)C(=O)N1CCc2ccccc21 (stereo unspecified)	?	-31	0%	?	-4%	11µM*
CCCNC(=O)CCn1c(-c2ccc(C)cc2)cc(C(=O)OCC)c1C	-13%	6	i	-8%	-7%	-17%
S=C(NCc1ccco1)Nc1ccc(Cl)cc1	70%	-10	-20%	-13%	-8%	-17%
CCCCNC(=O)C1=CC(c2ccc3c(c2)OCO3)=NS(=O)(=O)N1C	41%	0	1%	13%[46.1 µM]	-2%	23%[46.1 µM]
CCOc1ccc2nc(SCC#N)c(C#N)cc2c1	0%	-68*	nt	-8%	nt	?
CCn1c(=O)c2cc(C(=O)NCc3ccc(F)cc3Cl)sc2c2ccccc21	-27%	-2	-8%	-11%[46.1 µM]	-3%	26%[46.1 µM]
COc1ccc(N2CC(C)(C)C[C@@H]2/C=C/C(=O)OC(C)(C)C)cc1	nt	-13	nt	nt	nt	nt
CCOC(=O)C(CNc1ccc(OCc2ccccc2)cc1)NC(=O)c1ccccc1 (stereo unspecified)	nt	22	nt	nt	nt	nt
COC1/C=C/C=C(\C)Cc2cc(O)c(Cl)c(c2)N(C)C(=O)CC(OC(=O)C(C)C)C2(C)OC2C(C)C2CC1(O)NC(=O)O2 (stereo unspecified)	0%	-91*	-3%	-24%	?	10%
N/C(CCN1CCCCC1)=N\O	nt	nt	nt	nt	nt	-5%
CCC(C)Oc1ccc(/C=C/c2[nH]c(=O)[nH]c(=O)c2[N+](=O)[O-])cc1OC (stereo unspecified)	32µM*	?	i	-10%[46.1 µM]	-4%	?
COc1cccc(-c2nc(NCC3CCCO3)c3ccccc3n2)c1O (stereo unspecified)	18µM*	33	?	?	?	?
Cc1ccc(-c2cc(-c3ccccc3Cl)c(C#N)c(N)n2)o1	?	-37	-13%	-5%	3%	-3%[46.1 µM]
Cc1ccnn1CC(=O)N1CCOc2c(cc(-c3ncc(C(F)(F)F)cc3Cl)cc2OCC2CCCO2)C1 (stereo unspecified)	6%	nt	-7%	nt	-4%	nt
CO[C@H]1C=CO[C@@]2(C)Oc3c(C)c(O)c4c(O)c(c(C=NN5CCN(C)CC5)c(O)c4c3C2=O)NC(=O)C(C)=CC=C[C@H](C)[C@H](O)[C@@H](C)[C@@H](O)[C@@H](C)[C@H](OC(C)=O)[C@H]1C	-11%[16.9 µM]	nt	nt	nt	nt	nt
CCOC(=O)N1CCN(Cc2ccccc2Cl)CC1	-16%	-14	-17%	3%	-8%	-16%
CC(C)c1ccc(/C=N/N2CCN(c3ccccn3)CC2)cc1	-4%	-63*	-4%	5%[46.1 µM]	-4%	?
COc1ccc(OCC(O)CNCCOc2ccccc2OC)c(C(C)(C)C)c1 (stereo unspecified)	?	-67*	nt	nt	nt	nt
CCOc1ccc(NC(=O)CN2C(=O)C3CC=CCC3C2=O)cc1 (stereo unspecified)	24%	-14	nt	8%	nt	9%
COc1ccc(NC(=O)c2ccco2)cc1NC(=O)C(C)(C)Oc1ccc(Cl)cc1	45µM*	-1	-21%	?	-20%	?
COc1ccccc1-c1csc(C(NC(C)=O)c2ccccc2)n1 (stereo unspecified)	-12%	-79*	i	nt	-16%	nt
Cc1ccc(N(CCCCN2C(=O)c3ccccc3C2=O)C(=O)c2cccs2)cc1	-29%	-83*	-22%	?	-13%	?
COc1ccc(-c2c(C)nc3c(-c4ccc(F)cc4)cnn3c2N)cc1	31%	15	nt	nt	nt	nt
Cn1cc([N+](=O)[O-])c(C(=O)Nc2ccc3c(C(F)(F)F)cc(=O)oc3c2)n1	-17%	-99*	nt	nt	nt	nt
COCCn1c(-c2cc(OC)c(OC)c(OC)c2)nc2oc3ccccc3c(=O)c2c1=O	0%	-65*	nt	5.8µM*	nt	?
O=C(Nc1cccc(C(F)(F)F)c1)Nc1cccs1	-9%	-80*	-26%	nt	?	-13%[46.1 µM]

Screening results as filed in PubChem.
